Experimental findings from ChEMBL document CHEMBL4513216, “Probing the Open Global Health Chemical Diversity Library for Multistage-Active Starting Points for Next-Generation Antimalarials” (ACS Infect Dis, 2020) are described below.

The structures appear in SMILES notation. Screen size: about 69,000 compounds; about 8,600 (12%) showed an effect of 50% or more. For the sample, strong results were picked, then their nearest neighbours and some compounds at random.

The assay deals with Plasmodium berghei. Description: Screen against P. berghei liver stage (PbLuc), transformed with Luciferase, at 10uM. The following applies: tested at 10 uM. It is filed as functional, HepG2.
For `Cn1ccnc1CC1CCCN(C(=O)NCCOc2cccnc2)C1` (stereo unspecified), the INHIBITION is given as 44.5%.
To `CN(C)CC(=O)N1CCC2(CC1)Cc1ccccc1CN(C)C2=O` belongs 18.6%; to `CC(=O)N[C@@H]1CN(Cc2oc3ccccc3c2C)C[C@H]1c1ccc(C)o1`, 37.7%.
Consider `Cc1nccc(CNC(=O)NCCC(=O)N2CCCc3ccccc32)n1`, for which the INHIBITION was -15%.
For `O=C(c1ccc(Cn2cc(Br)cn2)cc1)N1CCCC1`, the INHIBITION was determined as 53.5%.
`Cc1cccc(OCC(=O)N(Cc2ccncc2)C2CC2)c1`: the INHIBITION is given as 31.3%.
To `Cc1cccc(N2CCOCC3(C2)CN(c2ccccc2)C(=O)CO3)n1` (stereo unspecified) belongs 59.3%.
Under `COc1cccc(OC)c1-c1ccnc2cc(CC(=O)NC(C)C)nn12` stands 54.5%.
`Cc1nn2cnnc2c(C)c1CCC(=O)Nc1nnc(C(C)C)s1`: the INHIBITION was found to be -23.5%.
Under `Cc1ccccc1OCCN1CCCC1CS(N)(=O)=O` (stereo unspecified) stands -55.2%; under `CN1CCn2c(-c3cccc(F)c3)cnc2C12CCN(CC1CC1)CC2`, 8.85%; under `Cc1ccc(C(=O)N2CCC3(CC2)COCCN(S(C)(=O)=O)C3)cc1C`, -4.88%.
For `CC(Cc1ccco1)NC(=O)Nc1ccc(N2CCCC2)nc1` (stereo unspecified), the INHIBITION was determined as 21.425%.
Under `CCc1nc2ccccc2c(=O)n1CC1(O)CCN(C(=O)COC)CC1` stands 7.52%.
Under `COC(=O)C(C)(C)S(=O)(=O)c1ccc(Br)cc1` stands -1.15%; under `CNCC(=O)N1CC(c2cc(Nc3ncccn3)nc(C)n2)C1`, 29.6%.
To `COc1ccccc1C(N)CC(C)C` (stereo unspecified) belongs 48.3%.
Take `Cn1cc(CN2CCC3(CC2)CC(c2ccncc2)C(=O)N3)cn1` (stereo unspecified): the INHIBITION was 36.4%.
In the case of `Cc1cccc(CN2CCc3nnc(CN4CCCCC4)n3CC2)n1`, the INHIBITION was -89.8%.
Under `Cc1cc(Cl)ccc1-n1ncc(C(=O)NCC2COC(C)(C)O2)c1N` (stereo unspecified) stands -15.2%; under `N#Cc1csc(CN(CC(=O)N2CCCC2)CC2CCCO2)c1` (stereo unspecified), 70.9%.
To `CNc1cc(N2CCCC2CNCc2ccc(Cl)o2)ncn1` (stereo unspecified) belongs 56.9%; to `CC(C)CN1CCn2c(COCc3cccnc3)nnc2C1`, -29.3%.
Under `CNC(=O)C1Cn2ccnc2C2(CCN(Cc3cccnc3)CC2)O1` (stereo unspecified) stands 43.2%; under `CCN(CC)C(=O)c1cnc(Sc2nccn2C)c(Cl)c1`, 48%; under `CO[C@@H]1CC[C@H]2[C@H]1OCCN2Cc1ccc(F)cc1`, 25.3%.
Take `O=C(NCCc1coc(-c2ccc(F)cc2)n1)NC1CC1`: the INHIBITION was determined as 0.914%.
Under `CN1C[C@@H]2COC[C@]2(C(=O)NCCc2cccs2)C1` stands 34.6%.
Under `COc1ccc(CNC(=O)N(C)CC(C)(C)O)cc1OC` stands 46.6%.
Under `COC[C@@]12CC[C@@H](N3CCOCC3)C[C@H]1CCN(c1cc(C)ccn1)C2` stands 70.3%; under `COC(=O)CC(NC(=O)c1cccc(N2CCCC2=O)c1)C(=O)OC` (stereo unspecified), 2.55%; under `Cc1ccc(C)c(C(C)NC(=O)N2CCC(n3cncn3)CC2)c1` (stereo unspecified), -3.2%.
Take `CN(C)C(=O)COCC1CN(CC2CCOCC2)Cc2ncn(C)c21` (stereo unspecified): the INHIBITION was found to be 4.57%.
In the case of `O=C(NC[C@H]1CCCO1)c1ccc(S(=O)(=O)N2C[C@H]3C[C@@H]2CN3)cc1`, the INHIBITION is 30.7%.
On to `CC(=O)c1nn(-c2cccc(Cl)c2)c(C)c1C(C)=O`, for which the INHIBITION is 12.3%.
Under `O=C1CCC(=O)N1CCn1nnc(-c2cccc(Cl)c2)n1` stands -5.57%; under `Cc1ccc(CC(=O)N2CCCC2Cn2nc(C)cc2C)cn1` (stereo unspecified), 33.7%.
As to `Cc1ccc2c(c1)C1(CCNCC1)CC2NC(C)C` (stereo unspecified), the INHIBITION is listed as -22.7%.
Under `CC(C)N(C)Cc1cnc2n1CCN(Cc1ccsc1)C2` stands 21.4%; under `CCN(CC(=O)Nc1cc(Cl)ccc1C)C(=O)c1ccncc1`, -10.8%; under `CC(C)c1noc(-c2cccc(OCC(N)=O)c2)n1`, -110%.
As to `Cc1noc(-c2ccnc(Oc3ccccc3CN3CCCCC3)c2)n1`, the INHIBITION came out at 56.3%.
Under `O=S(=O)(CCC1CCCO1)NCc1ncc(-c2ccccc2)o1` (stereo unspecified) stands 20%; under `CNC(=O)c1ccc(C2CN(C(=O)c3scnc3C)CCO2)nc1` (stereo unspecified), -5.71%; under `CC(=O)Nc1c(C)noc1C=Cc1ccc(C)c(S(=O)(=O)NC2CC2)c1`, 11.6%.
To `N#Cc1cccnc1N1CCN(S(=O)(=O)NCc2ccccc2)CC1` belongs 11.5%; to `Cc1nc(C2CCCN(C(=O)c3cnn(C4CCCCC4)c3)C2)no1` (stereo unspecified), -25.9%.
To `Cc1cc(C)n(CC2CCCCN2CCC(=O)Nc2cc(C)on2)n1` (stereo unspecified) belongs 12.7%.
`Cc1cnn(CC(C)NCC(=O)NCCOc2ccccc2)c1` (stereo unspecified): the INHIBITION worked out at -0.96%.
As for `COc1cccc(CN2CCCCCC2c2cccs2)c1O` (stereo unspecified), the INHIBITION was determined as 33.2%.
To `Cc1ccccc1CN(CCN(C)C)Cc1ccc(C(=O)O)cc1` belongs -4.37%; to `CCS(=O)(=O)CCN1CCN(C(C)c2cccnc2)CC1` (stereo unspecified), 24.2%; to `COc1ncccc1CNC(=O)Nc1cc(C)nn1C`, 29.7%.
To `Cc1cc(NCCS(C)(=O)=O)nc2ccccc12` belongs 8.05%; to `COCCN1CC[C@H]2CN(c3cc(OC)ncn3)C[C@@H]2C1=O`, 54.1%.
Consider `Cc1noc(NC(=O)c2ccc(Br)cc2)n1`, for which the INHIBITION stood at 91.5%.
To `CCCOc1ccc(CNc2cncc(-n3cccn3)n2)cc1` belongs 82.6%.
To `CS(=O)(=O)CCS(=O)(=O)Cc1cc(Cl)c2c(c1)OCCCO2` belongs 25.5%; to `COCCN1CC2(CCCN(C(=O)NCCc3cccs3)C2)CCC1=O` (stereo unspecified), 56.5%.
Turning to `CS(=O)(=O)CCC(=O)Nc1cnn(-c2ccccc2Cl)c1`, the INHIBITION was 43.7%.
Take `Cc1ccc(CN2C[C@@H]3COC[C@@H](NS(C)(=O)=O)[C@@H]3C2)o1`: the INHIBITION came to -6.02%.
Consider `O=C(c1ccc(F)cc1)N1CCN2C[C@H](Oc3cccnc3)C[C@H]2C1`, for which the INHIBITION came out at 44.2%.
For `Cc1ccc(-c2nc(CN3CCOC(Cn4cccn4)C3)co2)cc1` (stereo unspecified), the INHIBITION was 49.8%.
With `CN1CSC[C@H]1C(=O)N1CCC(Cc2ccccc2F)CC1`, the INHIBITION is recorded as -40.6%.
Consider `CC(=O)c1c(C)nn(CC(=O)N2Cc3cnc(CC(C)C)nc3C2)c1C`, for which the INHIBITION is 27.9%.
To `Cc1nn(C)c(C)c1NC(=O)CN1CCCC1c1c(C)nn(C)c1C` (stereo unspecified) belongs 28.8%; to `Cc1cnc(C(=O)NCC2CCOc3ccccc3C2)cn1` (stereo unspecified), 24.4%; to `CCOc1ncccc1NC(=O)N1CCC(n2cncn2)CC1`, -2.98%.
Under `NC(=O)c1cccc(NC(=O)CSc2ccc3c(c2)CCC3)c1` stands 40.6%; under `Cc1ccc(NC(=O)Cn2ncc(SCC(N)=O)c(Cl)c2=O)c(F)c1`, 64.5%.
Under `Nc1cc2c(nn1)CCN(C(=O)CC1CCCC1)C2` stands 2.26%.
